Compound activity from PubChem BioAssay.
Compounds with a hit are over-represented: about 1.8% of the library has one in this group of screens.
Six1-Eya2 blk: qHTS Assay for Inhibitors of the Six1/Eya2 Interaction; AlphaScreen GST-Six1/His-Eya2 binding, biochemical; hits give low values; Homeobox protein SIX1 (Homo sapiens) + Protein phosphatase EYA2 (Homo sapiens), …; activity change, % (test concentration not listed); 360,000 tested, 0.56% active
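Six1/Eya2 binding was read as AlphaScreen signal after compounds were pinned into GST-Six1 plus His-tagged Eya2 (5X stock 250/500 nM) in pH 8.0 Tris/NaCl/TCEP buffer, beads added, then incubated 1 h, 37 C, dark.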
CtBP-E1A inh: qHTS Assay for Inhibitors of the CtBP/E1A Interaction | CtBP / adenovirus E1A interaction (AlphaScreen) | AID 651724, 2012 | activity change, % (test concentration not listed) | AlphaScreen GST-E1A/His-CtBP binding, 1536-well; hits give low values | 340,000 tested, 0.49% active
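GST-E1A and His-tagged CtBP (125 nM each as 5X stock) were preincubated with pin-transferred compound for 2 h at 37 °C in the dark, then glutathione donor and nickel acceptor beads were added for 1 h before AlphaScreen reading.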
PI4K2A block: qHTS for small molecular inhibitors of PI4K2A; Phosphatidylinositol 4-kinase type 2-alpha (Homo sapiens), Q9BTU6; purified PI4K2A, ADP-Glo luminescence, 1 h; hits give low values; activity change, negative = inhibition, % at 76.9 µM; 420,000 tested, 0.13% active; in the data active = activity change below about -50%; inconclusive = mostly about -30% to -49%
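ADP-Glo luminescence measured ADP generated by PI4K2A enzyme (4 ug/mL before mixing) with 1.2 mM PI substrate (pre-mix) and 300 microM ATP (pre-mix). Tris pH7.5 buffer with MgCl2, Triton X-100; 1 h reaction at ambient temperature.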
Akt phos inh: HTS Assay for Inhibitors of Akt Phophorylation: Primary Screen; 360,000 tested, 0.32% active; Neuro2A IGF-stimulated pAkt S473 HTRF, 20 min; hits give low values; activity change, % for hits at 50 µM; AID 651550, 2012; in the data active = activity change below about -80%; inconclusive = mostly about -51% to -80%
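Single-point screen (50 µM final compound) in Neuro2A cells stimulated 20 min with 6 nM IGF at 37 deg C. After lysis, Ser473-phosphorylated Akt read by HTRF (ex 330 nm, em 615/665 nm) as the 665/615 ratio.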
PI5P4Ka inh: qHTS for Inhibitors of phosphatidylinositol 5-phosphate 4-kinase (PI5P4K) | Phosphatidylinositol 5-phosphate 4-kinase type-2 alpha (Homo sapiens), P48426 | AID 652105, 2013 | PI5P4Kalpha enzyme, ADP-Glo luminescence, 60 min; hits give low values | max response, % | 330,000 tested, 1.2% active; active = max response of -50% or lower; inconclusive = between -30% and -50%; inactive = -30% or higher; note: value at the top dose of about 77 µM
Target sequence (P48426 whole entry, looked up): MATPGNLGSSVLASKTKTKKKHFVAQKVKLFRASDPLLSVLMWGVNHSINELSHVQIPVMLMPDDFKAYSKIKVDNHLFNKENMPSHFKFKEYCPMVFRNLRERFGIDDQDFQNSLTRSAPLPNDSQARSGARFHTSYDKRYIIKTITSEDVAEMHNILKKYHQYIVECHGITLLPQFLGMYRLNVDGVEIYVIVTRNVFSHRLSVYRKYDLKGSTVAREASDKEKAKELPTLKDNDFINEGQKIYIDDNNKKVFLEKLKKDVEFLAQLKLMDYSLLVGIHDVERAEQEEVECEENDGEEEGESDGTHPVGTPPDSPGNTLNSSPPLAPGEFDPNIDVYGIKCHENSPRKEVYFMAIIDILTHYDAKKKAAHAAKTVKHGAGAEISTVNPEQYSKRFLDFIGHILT
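Luminescence from ADP-Glo served as readout of PI5P4Kalpha activity in a qHTS format. Reaction: enzyme, substrate, compound, ATP at 5 microM final, 60 min at RT.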
Numbers stand for hits; n = inactive; u = inconclusive; x = not tested or not shown. Cut-off read from the data, not from the text of the source, unless noted: active = activity change below about -65%; inconclusive = mostly about -30% to -63%; inactive = weaker than that.

SMILES | Six1-Eya2 blk | CtBP-E1A inh | PI4K2A block | Akt phos inh | PI5P4Ka inh
Cc1cccc(NC(=O)c2sc3nc(N)c(C#N)cc3c2N)c1 | u | u | n | n | -51
COCCCNC(=O)C(=O)N/N=C/c1cc2c(cc1Br)OCO2 | n | n | n | n | n
COc1cc(NC(=O)c2ccc3c(Cl)c4c(nc3c2)CCC4)cc(OC)c1OC | x | x | n | x | x
O=C(NCc1ccco1)C1CCCN(S(=O)(=O)c2cc(Cl)ccc2Cl)C1 (stereo unspecified) | n | n | n | n | n
CCc1ccc(C2C(C#N)=C(N)SC(N)=C2C#N)cc1 | n | n | n | n | x
O=C(CSc1nnc(Cc2ccccc2)n1Cc1ccccc1)NCc1ccco1 | n | n | n | n | n
Nc1nc(-c2ccccn2)nc(N)c1Cc1ccc(Cl)cc1Cl | -80 | -91 | n | n | n
COc1cccc(NC(=O)CSc2nc(C)cs2)c1 | n | n | n | n | n
CC(Sc1ccsc1[N+](=O)[O-])C(=O)N1CCN(c2ccccn2)CC1 (stereo unspecified) | n | n | n | n | u
CCOC(=O)C1=C(C)Nc2nc(=S)[nH]n2C1c1ccc(Cl)cc1 (stereo unspecified) | n | x | n | n | -60
COc1ccc(OCc2nnc(SC(C)C(=O)Nc3ccc(N4CCOCC4)cc3)n2C)cc1 (stereo unspecified) | n | n | n | n | n
C=CCOc1ccc(/C=C\c2nc(O)c([N+](=O)[O-])c(=O)[nH]2)cc1OCC | n | x | n | n | -55
Cc1c(Cl)cccc1N=Cc1ccc([N+](=O)[O-])s1 | -67.2 | u | n | n | x
Cc1cc2nc3c(nc2cc1C)C1(C(=O)N(C)C)CCC3(C)C1(C)C (stereo unspecified) | n | n | n | -110% | n
CCc1cc(=O)oc2c(C)c(OC(C)C(=O)N3CC[C@@]4(O)CCCC[C@H]4C3)ccc12 (stereo partly specified) | n | n | n | n | n
COc1ccc(NC(=O)CSc2nn3c(=O)c(C)nnc3s2)cc1 | -86 | -93 | n | n | n
NNc1nccc(Nc2ccccc2C(=O)O)n1 | -90 | -67 | n | n | -54
CC(C)(C)[C@@H]1COC(=O)[C@H](Cc2ccc(F)cc2)C/C=C\C[C@H](CC(=O)N(CCO)Cc2ccccc2)C(=O)N1 | n | n | n | n | n
COc1ccc(C(=O)Nc2cccc(/C=C(\CCC(=O)O)c3nc4ccccc4s3)c2)cc1 | n | n | n | n | -56
Cc1cc(=O)[nH]c(-n2nc(C)c(Oc3ccccc3O)c2C)n1 | n | n | n | -110% | n
O=C(Oc1c(CN2CCOCC2)cc(Cl)c2cccnc12)c1ccccc1Cl | -93.2 | -91.2 | n | n | n
COc1ccc(NC(=O)CC(C)=O)c(OC)c1 | n | x | n | n | -64
CCc1ccc(S(=O)(=O)/N=C2\C=C(NS(=O)(=O)c3ccccc3)C(=O)c3ccccc32)cc1 | n | u | -50 | n | u
CC1(C)N([O-])C(c2ccccc2)=C[N+](=O)C1(C)C | n | n | n | n | n
Cc1ccc(S(=O)(=O)N2CCC(C(=O)N[C@@H](C)C(=O)Nc3ccc(F)cc3)CC2)cc1 | n | n | n | n | n
SMILES | Six1-Eya2 blk | CtBP-E1A inh | PI4K2A block | Akt phos inh | PI5P4Ka inh
COc1ccc2[nH]c(O)c(N=NC(=O)c3ccc(NS(=O)(=O)c4cccs4)cc3)c2c1 | u | n | n | n | -88
O=C1N(Cc2ccccc2)CC2(Br)COCOC12O (stereo unspecified) | n | n | n | n | -62
COc1ccccc1/C=C/C=c1\sc2nc(=O)c(Cc3ccccc3)nn2c1=O | n | n | n | n | -75.8
COc1ccc(NC(=O)/C(C#N)=C\c2ccc(Br)o2)cc1 | n | x | n | n | -83
O=c1c(-c2ccco2)nc2ccccc2n1C(CCc1ccccc1)c1nc2ccccc2[nH]1 (stereo unspecified) | n | n | n | n | -73
Cc1cccc(NC(=O)c2sc3nc4c(cc3c2N)CN(C(C)C)CC4)c1 | x | x | n | x | x
CC1(C)CC(=O)C2=C(C1)NC(SCC(=O)Nc1ccccc1)=C(C#N)C21CCCCC1 | n | n | n | n | n
Oc1ccc2ccccc2c1/C=N/Nc1ccccc1 | n | n | n | n | n
COc1ccccc1-c1cc(C(=O)Nc2cc(C)on2)no1 | n | n | -84.6 | n | x
O=C(c1cccs1)N1CCCC(c2nc3c(nnn3Cc3cccc(Cl)c3)c(=O)[nH]2)C1 (stereo unspecified) | n | n | n | n | n
Cc1cccc(NC(=S)NC(=O)/C=C/c2ccco2)c1 | n | n | n | n | -64
CN(c1ccc(C(=O)N2CCOCC2)cc1[N+](=O)[O-])C1CCCCC1 | n | n | n | n | x
Cc1cc(C(=O)NC2CCCN(Cc3ccc(Cl)cc3)C2)no1 (stereo unspecified) | n | n | n | n | n
O=C(NCc1cccs1)c1cc2c(s1)CS(=O)(=O)C2 | n | n | n | x | x
CCCC(=O)NC(c1ccccc1OC)c1ccc2cccnc2c1O (stereo unspecified) | -88 | -84 | n | n | n
Cc1ccccc1NC(=O)CSc1nnc(-c2ccccc2)n1-c1ccccc1 | n | n | n | -98% | n
COc1ccc(S(=O)(=O)c2c(O)c3ccc(C(=O)Nc4cccc(F)c4)cc3[nH]c2=O)cc1 | -65.8 | x | n | n | n
FC(F)(F)c1ccccc1NC(=S)N1CCN(c2ncccn2)CC1 | n | n | n | n | n
Cn1ccc(=S)c2ccccc21 | n | n | n | n | -73
c1ccc(Nc2ccnc(Nc3ccccc3)n2)cc1 | n | n | n | n | n
CCOc1ccc(S(=O)(=O)N(C)c2ccc(OCC(=O)Nc3ccc4[nH]c(=O)[nH]c4c3)cc2)cc1 | n | n | n | n | n
COc1ccc(OCC(=O)Nc2ccc(C(=O)Nc3ccccc3C(=O)O)cc2)cc1 | u | u | n | n | u
CC(C)CC1C(C#N)=C(N)SC(N)=C1C#N | n | n | n | n | x
O=[N+]([O-])c1ccc(NN=Cc2ccc(O)cc2O)nc1 | -69 | -74 | n | n | n
COC(=O)C1=NN(c2ccc(C)cc2)C2(S1)SC(C(C)=O)=C(C)N2c1ccccc1 (stereo unspecified) | n | n | n | n | n
SMILES | Six1-Eya2 blk | CtBP-E1A inh | PI4K2A block | Akt phos inh | PI5P4Ka inh
COc1ccc(CCN2C(=O)c3[nH]nc(-c4ccccc4O)c3C2c2cccc(Cl)c2)cc1 (stereo unspecified) | n | n | n | n | n
O=C(NC1CCN(S(=O)(=O)c2cccc([N+](=O)[O-])c2)CC1)C1CCCCC1 | n | n | n | n | n
Nc1cc(C(=O)OCC(=O)c2ccc(CC(=O)N3CCOCC3)s2)ccc1Cl | n | n | n | n | -52
Nc1ccc(Cl)c(NC(=O)c2cccs2)c1 | n | n | n | n | n
CCOCCCn1c(=N)c(C(=O)NCC2CCCO2)cc2c(=O)n3cccc(C)c3nc21 (stereo unspecified) | x | x | n | x | x
CCN(CC)c1ccc(Nc2nc(N3CCOCC3)c3ccccc3n2)cc1 | -81 | -78 | n | n | x
COc1cccc(C=NNc2nnc(NN=Cc3cccc(OC)c3OC)c3ccccc23)c1OC | -78 | -86 | n | n | n
O=c1c2c(-c3ccco3)csc2nc(SCc2cn3cccnc3n2)n1-c1ccccc1 | u | n | -58.2 | n | -66.7
Nc1ccn([C@@H]2O[C@H](C(=O)N[C@H](COC=O)Cc3ccccc3)[C@@H](O)[C@H]2O)c(=O)n1 | n | n | n | n | n
